Luc counter: Counterscreen for Luciferase (Kinase-Glo TM) Inhibition; actives 0.28% (n = 200,000); Kinase-Glo luciferase, ATP luminescence, 8 min; Luciferin 4-monooxygenase (Photuris pensylvanica), Q27757; AID 1379, 2008; Potency, µM (titrated, usually from 38.3 µM), inactives show at the top dose activity change, negative = inhibition, usual class: inhibitors; also: % is scaled to controls: 0 for no effect and ±100 for the full control effect; nearly all actives have a fitted effect of over 60% in size
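Compounds were added to a substrate mix at pH 7.2 (50 mM imidazole, 10 uM ATP, within the enzyme's linear range), followed by Kinase-Glo detection reagent; luminescence was measured after 8 minutes at ambient temperature.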
NPC1 promoter act: qHTS Assay for NPC1 Promoter Activators; Huh7 NPC1 promoter luciferase reporter, 24 h; Potency, µM (top dose mostly 9.22 µM), for inactives: top-dose activation, actives largely listed as activators; actives 2.4% (n = 320,000); also: % of control where 0% means no effect; nearly all actives have a fitted effect of over 60% in size
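Luciferase expression driven by the NPC1 promoter was measured in stably transfected Huh7 cells after a 24 h compound incubation, using a luciferase reagent and a luminescence read.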
FLuc modulator: qHTS profiling assay for firefly luciferase inhibitor/activator using purifed enzyme and Km concentrations of substrates (counterscreen for miR-21 project); purified FLuc, Km substrates, luminescence inhibition; AID 588342, 2011; Potency, µM (highest dose often 57.5 µM), without a hit: at the top dose activity change, negative = inhibition, actives largely listed as inhibitors; actives 6.9% (n = 360,000);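 also: plate controls were vehicle for no effect and reference inhibitor for full effect; nearly all actives have a fitted effect of over 55% in size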
Target sequence (P08659 whole entry, looked up): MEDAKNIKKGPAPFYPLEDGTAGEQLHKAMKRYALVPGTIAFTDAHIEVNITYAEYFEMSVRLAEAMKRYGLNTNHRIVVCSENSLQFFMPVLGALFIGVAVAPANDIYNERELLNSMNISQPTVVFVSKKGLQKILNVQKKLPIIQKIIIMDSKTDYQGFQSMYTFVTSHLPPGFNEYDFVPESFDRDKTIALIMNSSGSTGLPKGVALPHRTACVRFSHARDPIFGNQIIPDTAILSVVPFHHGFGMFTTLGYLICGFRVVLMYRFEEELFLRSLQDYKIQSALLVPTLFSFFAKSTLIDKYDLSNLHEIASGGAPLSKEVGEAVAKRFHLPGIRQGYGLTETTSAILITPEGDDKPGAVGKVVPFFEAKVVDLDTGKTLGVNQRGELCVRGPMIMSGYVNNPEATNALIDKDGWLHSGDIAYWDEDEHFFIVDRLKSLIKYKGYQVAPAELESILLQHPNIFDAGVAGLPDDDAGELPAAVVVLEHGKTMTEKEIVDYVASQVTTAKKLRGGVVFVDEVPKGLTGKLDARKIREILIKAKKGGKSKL
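Purified P. pyralis luciferase, 10 nM final, with Km-level 10 uM D-luciferin and 10 uM ATP in 50 mM Tris acetate pH 7.5, 10 mM Mg acetate, 0.01% Tween-20, 0.05% BSA; 6-point qHTS titration about 60 µM downward; luminescence read.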
ELG1 genotox: qHTS screen for small molecules that induce genotoxicity in human embryonic kidney (HEK293T) cells expressing luciferase-tagged ELG1 | HEK293T ELG1-luciferase reporter, luminescence, 16 h | Potency, µM (series often up to 46 µM), for the others: at the top dose activity change, positive = activation, actives largely listed as activators | actives 1.3% (n = 330,000); also: % of control where 0% means no effect; nearly all actives have a fitted effect of over 60% in size
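HEK293T cells expressing luciferase-tagged ELG1 were exposed to compound or DMSO vehicle for 16 hr at 37 °C and 5% CO2. Luciferase activity was then measured with ONE-Glo after 30 min at room temperature.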
SMN2 splice up: qHTS Assay for Enhancers of SMN2 Splice Variant Expression; HEK293 SMN2-luciferase splicing reporter, luminescence, 30-36 h; Potency, µM (series often up to 46.1 µM), for the others: at the highest dose activity change, positive = activation, actives largely listed as activators; actives 2.8% (n = 210,000); AID 1458, 2008; also: % of control where 0% means no effect; nearly all actives have a fitted effect of over 55% in size
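HEK293 cells carry an SMN2 […]–luciferase reporter in which exon 7 inclusion puts luciferase in frame. Cells were plated 10-12 h before compound addition, then incubated 30-36 h at 37C. ONE-Glo luminescence was read; sodium butyrate at 4.5 mM final served as control.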
Rab9 promoter act: qHTS Assay for Rab9 Promoter Activators. Huh7 Rab9 promoter-luciferase reporter, luminescence, 24 h. Potency, µM (doses to about 9.22 µM), for the others: at the top dose activation, negative = inhibition, actives largely listed as activators. actives 2.8% (n = 320,000). AID 485297, 2010; also: % of control where 0% means no effect; nearly all actives have a fitted effect of over 60% in size
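Steps: seed 1500 Huh7 Rab9-luc cells per well, rest 2 h at 37 °C; add compound in DMSO; incubate 24 h; add luciferase reagent, 10 min ambient; read luminescence.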
Numbers without * were called inactive; ? = inconclusive; / = no result shown; [ ] = dose if it differs, or a comment. An excerpt weighted towards active compounds, which were near 7.5% of everything screened. Calls follow the shape of the dose curve; as a rule, active = well fitted curve in the direction sought with a large enough effect; inconclusive = small, poorly fitted or top-dose-only effect, or another doubt; inactive = no such curve, though single readings can be large; an effect the other way counts as inactive or inconclusive. Potency is read from the fitted curve at half-maximal effect.

SMILES	Luc counter	NPC1 promoter act	FLuc modulator	ELG1 genotox	SMN2 splice up	Rab9 promoter act
CCN1CCN(C(c2cccc(F)c2)c2c(O)cc(C)n(Cc3ccco3)c2=O)CC1 (stereo not drawn)	/	/	-16.2%	/	/	/
Cc1cc2nc(-c3ccc(SCC(=O)NC(C)C)nc3)[nH]c2cc1C	?	2.82µM*	2.13µM*	8.1%	?	3.16µM*
COc1cc(OC)c(N(C)C(=O)Cn2ncc3c(=O)oc4ccccc4c32)cc1Cl	/	/	-1.4%	/	-2.1%	/
COCCCC1CCN(C(=O)c2cc(COc3cc(C)ccc3C)on2)CC1	/	2.51µM*	12µM*	?	/	3.55µM*
CCc1cccc(C)c1NC(=O)C(C)Sc1nc2c(c(=O)[nH]1)CCCC2 (stereo not drawn)	/	/	-3.4%	/	/	/
C[C@@]12CCC3[C@@](CCC4[C@@]3(C)CCC[C@@]4(C)C(=O)N3CCCCC3)(CC1=O)C2 (stereo partly drawn)	/	-0.1%	2.3%	-6.7%	/	-2.7%
O=c1[nH]c(-c2ccccn2)cc2ccccc12	-10.7%	?	16.9µM*	?	15.8µM*	?
O=C1/C(=C/c2cccc([N+](=O)[O-])c2)CCc2ccccc21	-2.7%	0.0%	9.53µM*	-14.2%	-13.6%	-3.6%
COc1ccccc1C(=O)Nc1ccc2c(c1)nc(CCNC(=O)c1ccco1)n2C	/	-17.8%	?	8.2%	/	3.8%
O=C(NNC(=O)c1ccc(Br)o1)c1ccc(NC(=O)c2ccccc2)cc1	0.8%	-2.6%	5.9%	4.9%	-4.9%	-4.3%
O=C(O)Cn1c(O)c(C=Nc2ccccc2)sc1=S	-2.2%	-4.8%	?	-2.3%	-12.9%	4.5%
Cc1ccc2c(c1)C(=O)OC(C(=O)Nc1ccc(C(=O)O)cc1)C2 (stereo not drawn)	/	/	7.57µM*	/	-3.4%	/
O=c1nccc(N/N=C/c2ccccc2O)[nH]1	/	-18.2%	?	5.6%	/	-4.5%
CCOC(=O)N1CCN(C(=O)c2ccc3nc(N4CCCCC4)sc3c2)CC1	-2.4%	20.8%	-15.1%	-1.5%	14.3%	14.2%
COC(=O)N/N=C\c1ccc(OC/C=C/c2ccccc2)cc1	/	6.8%	?	7.8%	/	-0.2%
Cc1cc(N2CCCCC2)n2ncc(-c3ccc(Cl)cc3)c2n1	-1.0%	3.98µM*	2.39µM*	2.06µM*	-15.0%	2.82µM*
CCOc1ccc(Oc2ccc(NS(=O)(=O)c3cc(C(=O)O)ccc3Cl)cc2)cc1	/	-4.0%	0.9%	1.9%	/	-2.4%
COc1cc(C(=O)Nc2ccc(-n3cnnn3)c(C)c2)cc(OC)c1OC	2.0%	-0.9%	?	9.2%	25.7%	-0.6%
CNC(=S)N/N=C/c1ccc(N(C)C)cc1	/	3.55µM*	?	?	/	2.82µM*
N/C(=N\OC(=O)c1ccco1)c1ccc(Cl)cc1	-8.0%	?	23.9µM*	7.3µM*	/	?
CCCCN(C)CCNC(=O)c1cc2cc3ccc(OC)cc3nc2o1	/	-2.7%	0.1%	-2.1%	/	-14.8%
CS(=O)(=O)c1ccc2nc(NC(=O)c3cccc([N+](=O)[O-])c3)sc2c1	/	1.58µM*	1.69µM*	?	/	1.26µM*
CCNC(=O)[C@H]1O[C@@H](n2cnc3c(N)nc(NCCc4ccc(CCC(=O)O)cc4)nc32)[C@H](O)[C@H]1O	-14.8%	/	/	/	-3.5%	/
O=S(=O)(c1ccc(Cl)s1)N1CCCc2cccc(O)c21	1.5%	?	10.7µM*	17.3%	8.8%	3.98µM*
O=C(NCCc1csc(-c2ccccc2)n1)c1c(F)cccc1F	4.2%	2.0%	?	-13.6%	-66.3%	-1.0%
SMILES	Luc counter	NPC1 promoter act	FLuc modulator	ELG1 genotox	SMN2 splice up	Rab9 promoter act
CCOCCCNC(=O)c1c[nH]c2ccc(OCC)cc2c1=O	/	-0.8%	1.4%	-7.1%	/	-9.1%
O=C(Nc1cccc(Cl)c1)c1nc[nH]c1C(=O)N1CCc2ccccc2C1	/	-1.8%	-1.3%	4.8%	/	-1.0%
O=C1NC(=Nc2ccccc2)S/C1=C/c1cccnc1	-1.0%	-3.5%	?	14.1%	-13.8%	3.2%
Cc1ccc2nc(NC(=O)C(NS(=O)(=O)c3cccc4nsnc34)C(C)C)sc2c1 (stereo not drawn)	-2.7%	-0.4%	1.2%	2.5%	-36.2%	2.9%
O=C(O)CC/C(=C\c1ccc(Cl)c([N+](=O)[O-])c1)c1nc2ccccc2s1	-4.0%	-4.8%	7.5%	-4.2%	-0.4%	-10.6%
O=C(Nc1ccccc1Cl)C1CCCN(S(=O)(=O)c2ccc(-n3cnnn3)cc2)C1 (stereo not drawn)	/	-4.2%	1.4%	-18.8%	/	-2.2%
CCCCNC(=O)CCCCCn1c(=O)[nH]c2ccccc2c1=O	/	/	0.6%	/	/	/
O=C(COc1ccccc1Cl)c1ccc[nH]1	-5.0%	19.2%	?	?	?	?
Cc1ccc(NC(=O)CCCC2CCCCC2)c(O)c1	/	?	8.49µM*	?	/	?
Cc1ccn2c(Nc3ccc4c(c3)OCCO4)c(-c3cccs3)nc2c1	/	/	9.53µM*	/	-2.3%	/
Cc1cc(N2CCOCC2)n2ncc(-c3ccccc3)c2n1	-10.4%	0.562µM*	0.338µM*	0.184µM*	2.24µM*	0.708µM*
COc1ccc(/C=N/c2oc(-c3ccccc3)cc2C#N)cc1OC	4.2%	-0.2%	-4.5%	?	-43.5%	0.2%
CC(NC(=O)COC(=O)/C(=C/c1cccs1)c1cccs1)c1ccccc1 (stereo not drawn)	0.4%	0.8%	-0.3%	-4.9%	-22.4%	-1.1%
Cc1ccc(OC(=O)c2oc3ccc(F)cc3c2C)c(C)c1	-5.3%	22.5%	7.57µM*	13.6%	16.9%	8.2%
Cc1ccc(NC(=O)c2oc3ccccc3c2NC(=O)C2CCCO2)cc1C (stereo not drawn)	5.1%	2.82µM*	?	7.3%	12.6µM*	2.51µM*
COc1ccc(-c2cc(C(=O)NC3=NCCS3)c3ccccc3n2)cc1OC	-0.9%	13.5%	9.53µM*	-6.0%	4.9%	?
CSc1ccc(-c2cc(=O)c3ccccc3o2)cc1	4.0%	23.7%	4.78µM*	9.2µM*	11.2µM*	?
CC(=O)c1cccc(NC(=S)N2CCN(c3ccccn3)CC2)c1	/	5.6%	-4.3%	-14.6%	/	-0.5%
O=C(NCCCN1CCCC1=O)C1CCN(S(=O)(=O)c2ccc(Cl)cc2)CC1	/	-3.9%	5.6%	1.8%	/	1.2%
Cc1ccc2nc(Nc3ccc4[nH]c(=O)[nH]c4c3)c(-n3nc(C)cc3C)nc2c1	0.1%	25.4%	0.849µM*	?	17.8µM*	?
COc1ccccc1CC(=O)Nc1cccc2c1CCCC2	-5.4%	-6.9%	-2.1%	3.0%	4.47µM*	-3.5%
Cc1ccccc1C(=O)N/N=C/c1cccc2ccccc12	/	15.2%	5.36µM*	15.7%	/	-3.6%[1.84 µM]
